From ChEMBL document CHEMBL3988442, “University of Dundee, Small-Polar-MMV Screening Library” (2021)
“And” between values parts separate entries of the source, which are not always exact repeats. Equal entries are not always repeated. Among all 34,000 compounds or so, about 290 (0.85%) showed an effect of 50% or more. For the sample, strong results were picked, then their nearest neighbours and some compounds at random.

System: Plasmodium falciparum
Assay: Plasmodium falciparum sporozoite viability assay
Format: functional, organism-based
Design: scale not given: in the data most compounds retested in dose-response had high values

| SMILES | Percent Effect [%] | Percent Effect (10 mM as filed; unlikely as a test dose) |
| --- | --- | --- |
| CNCC(=O)N1CCCC(c2ccnc(Nc3cnccn3)n2)C1 (configuration not stated) | -8.636 |  |
| CC(=O)Nc1ncc(S(=O)(=O)Nc2ccc(C)cc2)s1 |  | -23.3% and -22.01% |
| O=C(CCn1cc(Cl)cn1)Nc1ccc2c(c1)OCCO2 |  | 65.57% and 50.96% |
| Cc1nc(CN2CCCC(NCc3nc4ccccc4s3)C2)no1 (configuration not stated) | 12.82 |  |
| CN[C@@H]1CCC[C@@H](Oc2ccccc2Oc2ccc(C)cc2)[C@@H]1O | 14.14 |  |
| O=C(Cn1cnc2cc3c(cc21)OCCCO3)NCCc1ccccc1 |  | 3.571% and -13.25% and -3.678% |
| CN(C)C(=O)CN1CCC2(CC1)CN(S(C)(=O)=O)Cc1ccccc1O2 | -23.82 |  |
| c1cnn(CC2CN(c3ncnc4[nH]ccc34)CCO2)c1 (configuration not stated) | -8.614 |  |
| COc1ccc2c(c1)CN(c1cc(N3CCCC3CO)ncn1)CC2 (configuration not stated) | -18.73 |  |
| O=C(Nc1cc(-c2ccccc2)on1)N1CC[C@H](O)C1 |  | -24.83% and -17.1% |
| CN(C)c1ncc(-c2cncnc2)c(C2CNCCO2)n1.Cl (configuration not stated) | -2.536 |  |
| N#Cc1cccc(N2CC3(CCN(C(=O)c4ccncc4)C3)CC2=O)c1.O=C(O)C(F)(F)F (configuration not stated) | -19.71 |  |
| CN(Cc1nnc(-c2ccco2)o1)Cc1nc2c(s1)CCCC2 |  | -11.23% and -0.3712% and 0.4353% |
| O=C(Cc1ccc2c(c1)OCCO2)N1CCCC(n2cccn2)C1 (configuration not stated) |  | 49.54% and 51.7% and 51.33% |
| CCc1cnc(COc2ccc(OC3CCCCNC3=O)cc2)o1 (configuration not stated) |  | -31.83% and -45% |
| O=C1NCCN2CCN(C(=O)Nc3ccc(-c4ccccc4)cc3)CC12 (configuration not stated) |  | -23.97% and -24.61% |
| COCCN(C)c1ccc(NCc2cscn2)nc1 |  | 95.11% and 93.26% |
| CCN(CC)CCCNc1nc(C)nc2c1CCN(C)C2.O=C(O)CC(O)(CC(=O)O)C(=O)O | 7.039 |  |
| Cc1ccc(S(=O)(=O)N2CCN(Cc3ccncc3)CC2)c(Cl)c1 | -1.432 |  |
| CC(C)N(Cc1nc(-c2cccs2)no1)CC1CCC(=O)N1 (configuration not stated) | 3.846 |  |
| CCn1cc(CNc2ccc(N(C)CCOC)cn2)cn1 |  | 4.885% and 7.278% |
| CCc1nccn1CC1CCCN1S(=O)(=O)Cc1ccccc1 (configuration not stated) | 3.419 |  |
| CCOCCCNC(=O)C1(C)CCC(=O)N1Cc1ccccc1F (configuration not stated) | -5.282 |  |

| SMILES | Percent Effect [%] | Percent Effect (10 mM as filed; unlikely as a test dose) |
| --- | --- | --- |
| Cc1cc(C(=O)N2CCc3nnc(N)cc3C2)c(C)n1-c1cccnc1 |  | -13.69% and -18.44% and -9.069% |
| c1cnc(-c2nc(CN3CCCC(N4CCCC4)C3)cs2)nc1 (configuration not stated) | 5.451 |  |
| O=C(NCCCO)c1cnc(-c2ccccc2)nc1O | -8.71 |  |
| Cc1nc(CN2CCC3(CC2)NC(=O)CC3c2cccnc2)cs1 (configuration not stated) | -8.123 |  |
| CN1CCOC(C(=O)Nc2ccc3[nH]nnc3c2)C1 (configuration not stated) |  | -26.35% and -20.34% |
| Cc1cnn(CC2CN(Cc3nc4ccccc4nc3C)CCO2)c1 (configuration not stated) | -7.63 |  |
| Oc1nnc(-c2ccccc2)c2sc(N3CCCCC3)nc12 |  | 60.86% and 56.27% |
| Cl.c1ccc(-c2ccc(C3CNCCO3)nc2)cc1 (configuration not stated) |  | 93.99% and 69.13% and 81.53% |
| CCN(CC)CCCNCc1cc2cc(C)cc(C)c2[nH]c1=O | 11.75 |  |
| c1ccc(-c2nc(CNC3CCc4ncnn4C3)cs2)cc1 (configuration not stated) | 1.596 |  |
| CC[S+]([O-])CCc1nc(CC(C)C)nn1-c1ccc2c(c1)OCCO2 (configuration not stated) |  | 61.59% and 54.31% |
| CCOc1ccc(N2CCCN=C2NC(=O)c2cccc(Cl)c2)cc1 | -13.96 |  |
| CC(CN1CCC(CCO)CC1)n1cnc2ccccc21 (configuration not stated) |  | -16.85% and -31% |
| COc1ccc2cc(C3CN(C(=O)N(C)C)CCO3)ccc2c1 (configuration not stated) |  | 102.8% and 105.3% and 102% |
| O=C(O)c1cc(S(=O)(=O)Nc2ccc(F)c(Cl)c2)cc2c1OCCO2 | 12.45 |  |
| CC(=O)N1CCCC1C(=O)NCCOc1cccc(F)c1 (configuration not stated) | -6.239 |  |
| COCc1noc(-c2ccc(N3CCC[C@H]3CO)nc2)n1 |  | 100.4% and 89.16% and 80.89% |
| O=C(O)C(F)(F)F.O=C(O)C(F)(F)F.c1ccc(CN2CCC3(CC2)CCN(c2ccccn2)C3)nc1 | 11.38 |  |
| CN1CCN(C[C@@H]2OC[C@H]3CN(CCc4ccccc4)CC[C@H]32)CC1.O=C(O)C(F)(F)F.O=C(O)C(F)(F)F.O=C(O)C(F)(F)F | 9.359 |  |
| Cc1ccc(-c2cccc(CC3(C(=O)O)CCOCC3)c2)c(C)c1 | -5.038 |  |
| CC(=O)NC1CCCN(C(=O)NCc2cc[nH]n2)C1 (configuration not stated) | -1.899 |  |
| O=C(Cc1cn2ccsc2n1)N1CCCC(n2ccnc2)C1 (configuration not stated) | 9.411 |  |
| CC(C)c1ncc2c(n1)CN(Cc1nc(-c3ccoc3)no1)CC2 |  | 11.99% and 7.268% and 10.61% |

| SMILES | Percent Effect [%] | Percent Effect (10 mM as filed; unlikely as a test dose) |
| --- | --- | --- |
| CCN(CC)c1ccc(NC(=O)NCC2CCOC2)cn1 (configuration not stated) |  | -11.53% and -8.697% |
| CS(=O)(=O)NCc1cc(-c2cc(F)cc(F)c2)nc(N2CCCC2)n1 | 13.63 |  |
| C=Cn1ncc(CN2C[C@@H]3CCCN3C[C@H]2Cc2ccccc2)c1C | -1.399 |  |
| CC(C)n1cnc(-c2nc(C(=O)NC3CC3)c3ccccn23)c1 | 6.582 |  |
| COc1ccc(-c2cnc(N(C)C)nc2C2CNCCO2)cc1.Cl (configuration not stated) | 3.932 |  |
| Cc1cccc(-n2c(C)cc(C(=O)N3CCn4c(C)nnc4C3)c2C)c1 |  | 50.81% and 47.19% and 51.44% |
| O=C(CC1CC1)N1CCc2ncc(Cn3cncn3)n2CC1.O=C(O)C(F)(F)F | 2.491 |  |
| O=C(NCC1CCCO1)c1nc2c(s1)CCCN2C(=O)C1CC1 (configuration not stated) | -5.565 |  |
| Cc1cc(CN2CCN(C(=O)CCCc3nc(C(C)C)no3)CC2)on1 | 13.41 |  |
| Cc1ccccc1-n1c(C)cc(C(=O)N2CCn3c(C)nnc3C2)c1C |  | -10.25% and 8.528% and -8.016% |
| CCn1cc(NC(=O)NCC(c2cccc(OC)c2)N(C)C)cn1 (configuration not stated) |  | 18.25% and 14.26% and 26.58% |
| CN(C)c1ncc(-c2ccc(F)cc2)c(C2CNCCO2)n1.Cl (configuration not stated) | 8.117 |  |
| c1csc(-c2nc(CN3CCOC(Cn4cccn4)C3)cs2)c1 (configuration not stated) | 3.015 |  |
| CN1CCC(c2cccc(NCc3nccn3C)n2)CC1 |  | 4.151% and -3.748% and -15.94% |
| O=C(N[C@@H]1CN(Cc2ccc3cc[nH]c3c2)C[C@H]1O)c1cnccn1 | -1.172 |  |
| N#Cc1cc(NC(=O)c2ccccc2)ccc1N1CCC(O)CC1 | -10.71 |  |
| Cc1cc(-c2cnc(N3CCNC(=O)C3)nc2-c2sccc2C)on1 | 7.472 |  |
| O=C(Nc1ccccc1)N1CCc2nc(C(=O)N3CCCC3)sc2CC1 |  | 42.14% and 56.3% and 42.63% |
| CC(=O)Nc1nc(C(=O)NCc2ccc(N3CCOC(C)C3)nc2)cs1 (configuration not stated) | 13.32 |  |
| Cn1cc(CCNC(=O)CCc2ccc3c(c2)OCO3)cn1 | 0.08354 |  |
| O=c1cc(N2CCNCC2)cnn1CCc1ccc(F)cc1 |  | -29.24% and -24.74% |
| c1cnc(-c2nc(CN3CCN(CC4CC4)CC3)cs2)nc1 |  | 84.72% and 73.85% and 60.32% |
| CNC(=O)CC1CC2(CCN(S(C)(=O)=O)CC2)c2ccccc21 (configuration not stated) | -20.92 |  |

| SMILES | Percent Effect [%] | Percent Effect (10 mM as filed; unlikely as a test dose) |
| --- | --- | --- |
| COc1cc(CCC(=O)NC(C)C(=O)O)ccc1OCC(F)(F)F (configuration not stated) | -11.4 |  |
| O=C1CN(c2ccc(CNC(=O)NCc3ccoc3)cc2)CCN1 | 13.47 |  |
| CN1CCCC1CCn1ccnc1-c1nc(-c2ccccc2)no1 (configuration not stated) |  | 77.95% and 70.89% |
| CC(C)(C)n1ncc2c1CCCC2NCc1ccsc1 (configuration not stated) |  | 82.25% and 82.56% |
| CN(Cc1nccn1C)c1ccc(-c2nccn2C)nn1 |  | -4.7% and -1.79% |
| CCc1nc(C2CCCN(C(=O)NCCOC)C2)no1 (configuration not stated) | 15.54 |  |
| CCOCC1CN(C(=O)c2ccncn2)Cc2cnn(CC)c21.O=C(O)C(F)(F)F (configuration not stated) | -5.589 |  |
| CCC(=O)NC1CCCN(C(=O)Nc2cc(-c3ccccc3)on2)C1 (configuration not stated) |  | 86.86% and 95.97% |
| O[C@H]1CN(CCCOc2ccccc2F)CC[C@@]12CCCO2 | 14 |  |
| CCNC(=O)NCCc1csc(N2CCCC2)n1 | -15.2 |  |
| O=C(c1ccc(-c2cccc3c2CCNC3)o1)N1CCCCC1 | -26 |  |
| Cc1cn2c(n1)C(CNCc1cccc3c1OCO3)CCC2 (configuration not stated) | 10.56 |  |
| CC(Cn1cccn1)NC(=O)NCCc1cccnc1 (configuration not stated) | 12 |  |
| COCCN(C)c1ccc(NCc2cccnc2)nc1 |  | 21.13% and 22.11% |
| C1CCCN(CC2CCCN(Cc3noc(C4CC4)n3)C2)CC1 (configuration not stated) | 3.026 |  |
| Cn1cnc(-c2nc(C(=O)NC3CC3)c3ccccn23)c1 | 10.82 |  |
| COCc1noc(-c2ccc(N3CCCC3c3ccc(F)cc3)nc2)n1 (configuration not stated) | -8.49 |  |
| COc1ccc2c(c1)[C@@H](CCNC(C)=O)CC(C)(C)O2 | 3.641 |  |
| O=C(c1cc(=O)c(OCc2ccccc2)co1)N1CCSCC1 | -8.629 |  |
| Cc1cc(N2CCC3(CCCN(CCO)C3=O)C2)nc2cc(Cl)ccc12 (configuration not stated) | -0.3581 |  |
| Cc1cccc(NC2CCN(C(=O)Nc3cc(F)cc(F)c3)CC2)n1 |  | -0.7988% and 3.277% and 6.003% |
| O=C(NCCc1ccccc1)N1CCCCC1C1OCCO1 (configuration not stated) |  | -48% and -64.36% |
| c1cc(CN2CCCC(c3nnc(-c4cnccn4)o3)C2)ccn1 (configuration not stated) | 8.33 |  |
